Source: PubChem BioAssay (NCATS)
Inconclusive results are not listed. Calls of active or inactive are those of the source. The call rests on the fitted dose curve; in most records, active means well fitted curve in the direction sought with a large enough effect; inconclusive means small, poorly fitted or top-dose-only effect, or another doubt; inactive means no such curve, though single readings can be large; an effect the other way counts as inactive or inconclusive.

Legend:
[1] = Quantitative High-Throughput drug screen in 47 multiple myeloma cell lines against the NCATS MIPE library collection: ARP1_JJKsccF8 cell viability assay (AID 1918928; further: nearly all actives have a fitted effect of over 40% in size)
In short: (§1)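 Each line was plated at 500 cells/well and treated 48 h with library drugs. Viability came from CellTiter-Glo luminescence relative to DMSO and cell-free medium controls.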

[2] = Quantitative High-Throughput drug screen in 47 multiple myeloma cell lines against the NCATS MIPE library collection: ARD_JJKsccE7 cell viability assay (AID 1918929)
In short: (§2)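 Steps: seed 500 cells per well; pin-transfer MIPE 4.0 library; incubate 48 h at 37C, 5% CO2, humidified; add CellTiter-Glo, 5 min room temperature; read luminescence.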

[3] = Quantitative High-Throughput drug screen in 47 multiple myeloma cell lines against the NCATS MIPE library collection: Karpas620_DSMZ cell viability assay (AID 1918959); further: nearly all actives have a fitted effect of over 30% in size
In short: (§3)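 Myeloma cells (500 per well) were exposed to MIPE 4.0 compounds by pin transfer and incubated 48 hours at 37C, 5% CO2. Viability was read as ATP by CellTiter-Glo luminescence, normalised to DMSO (100%) and media-only (0%) wells.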

[4] = Quantitative High-Throughput drug screen in 47 multiple myeloma cell lines against the NCATS MIPE library collection: KMM1_JCRB cell viability assay (AID 1918960); further: nearly all actives have a fitted effect of over 30% in size
In short: as §1

[5] = Quantitative High-Throughput drug screen in 47 multiple myeloma cell lines against the NCATS MIPE library collection: Karpas417_ECACC cell viability assay (AID 1918961); conditions: Karpas417 myeloma viability, CellTiter-Glo ATP luminescence, 48 h; viability (% of DMSO): at 45.8 µM (top of the series)
In short: (§4)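 CellTiter-Glo ATP luminescence gave viability after 48 h compound treatment at 37C of 500 multiple myeloma cells per well. Normalisation used DMSO-only wells as 100% and media-only wells as 0% viability; primary qHTS of approved and investigational drugs.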

[6] = Quantitative High-Throughput drug screen in 47 multiple myeloma cell lines against the NCATS MIPE library collection: KHM11_PLB cell viability assay (AID 1918962); further: nearly all actives have a fitted effect of over 35% in size
In short: as §3

[7] = Quantitative High-Throughput drug screen in 47 multiple myeloma cell lines against the NCATS MIPE library collection: JIM1_ECACC cell viability assay (AID 1918964)
In short: as §2

[8] = Quantitative High-Throughput drug screen in 47 multiple myeloma cell lines against the NCATS MIPE library collection: INA6_PLB cell viability assay (AID 1918965; further: nearly all actives have a fitted effect of over 55% in size)
In short: as §4

[9] = Quantitative High-Throughput drug screen in 47 multiple myeloma cell lines against the NCATS MIPE library collection: JJN3_DSMZ cell viability assay (AID 1918966; further: nearly all actives have a fitted effect of over 50% in size)
In short: as §2

[10] = Quantitative High-Throughput drug screen in 47 multiple myeloma cell lines against the NCATS MIPE library collection: JIM3_ECACC cell viability assay (AID 1918963; further: nearly all actives have a fitted effect of over 35% in size)
In short: as §3

Measured: Potency
Potency means the concentration at half of the fitted maximal effect.

COCCOc1nc(-c2ccc(Cl)c(Cl)c2)n(-c2ccc(NC(=O)CCl)cc2)n1
active: [1] 23.5 µM | [2] 16.6 µM | [3] 16.6 µM | [4] 14.8 µM | [5] 16.6 µM | [6] 11.8 µM | [7] 14.8 µM | [8] 11.8 µM | [9] 23.5 µM

Nc1ncnc2c1ncn2[C@@H]1O[C@H](CO)C[C@@H]1O
inactive: [1] | [2] | [3] | [4] | [5] | [10]

CCCCCCCCCCCC1=C(O)C(=O)C=C(O)C1=O
active: [1] 11.8 µM | [2] 1.66 µM | [3] 0.264 µM | [4] 2.96 µM | [10] 4.69 µM | [7] 0.59 µM | [8] 2.64 µM

N#C[C@H]1C[C@H]2C[C@@H]2N1C(=O)[C@@H](N)C12CC3CC(CC(O)(C3)C1)C2
active: [1] 3.72 µM
inactive: [2] | [3] | [4] | [6] | [10]

Nc1ncnc2ccccc12
not listed: [5] | [6]
inactive: all other assays above

O=C(Nc1c(Cl)cncc1Cl)c1ccc(OC(F)F)c(OCC2CC2)c1
active: [8] 37.2 µM
not listed: [5] | [6] | [7]
inactive: all other assays above

Cc1nc(N)sc1-c1ccnc(Nc2ccc(N3CCOCC3)cc2)n1
active: [1] 8.33 µM | [2] 5.26 µM | [3] 20.9 µM | [4] 4.69 µM | [6] 6.62 µM | [10] 14.8 µM | [8] 1.48 µM | [9] 11.8 µM

CC[C@H]1OC(=O)[C@H](C)[C@@H](O[C@H]2C[C@@](C)(OC)[C@@H](O)[C@H](C)O2)[C@H](C)[C@@H](O[C@@H]2O[C@H](C)C[C@H](N(C)C)[C@@H]2O)[C@](C)(O)C[C@@H](C)CN(C)[C@H](C)[C@@H](O)[C@]1(C)O
inactive: [1] | [2] | [3] | [4] | [10]

CNC1CCC(N(Cc2cccc(-c3ccncc3)c2)C(=O)c2sc3c(F)ccc(F)c3c2Cl)CC1 (stereo not drawn)
active: [1] 16.6 µM | [2] 29.6 µM | [3] 16.6 µM | [4] 18.7 µM | [6] 0.469 µM | [10] 16.6 µM | [7] 14.8 µM | [8] 8.33 µM

COc1ccc(-c2coc3cc(O)ccc3c2=O)cc1
not listed: [4] | [6] | [8]
inactive: all other assays above

CC(C)(C)COc1ccc(-n2cc(C(=O)O)cn2)cc1C#N
not listed: [5] | [7]
inactive: all other assays above

CCOc1ccc(Nc2nc(-c3c(C)nc4ccccn34)cs2)cc1
active: [1] 0.003 µM | [2] 0.001 µM | [3] 0.0015 µM | [4] 0.001 µM | [6] 0.0743 µM | [8] 0.0026 µM | [9] 5.26 µM
inactive: [10]

CC(C)C(C)C=CC(C)C1CCC2C3=CC=C4CC(O)CCC4(C)C3CCC21C (stereo not drawn)
active: [3] 18.7 µM
inactive: [1] | [2] | [4] | [5] | [10]

CCc1ccc(OCc2ccccc2C(=O)Nc2ccc3nc(C)cc(N)c3c2)cc1
active: [1] 7.43 µM | [2] 2.64 µM | [3] 1.05 µM | [4] 2.64 µM | [5] 1.87 µM | [6] 2.35 µM | [10] 2.64 µM | [7] 2.64 µM | [8] 2.64 µM | [9] 6.62 µM

CC1(C)S[C@H]2[C@H](NC(=O)[C@@H](N)c3ccc(O)cc3)C(=O)N2[C@@H]1C(=O)O
active: [1] 20.9 µM | [2] 4.69 µM | [3] 14.8 µM | [4] 2.09 µM | [5] 1.66 µM | [7] 7.43 µM | [8] 20.9 µM
inactive: [10]

O=C(CCc1ccc(O)cc1)c1c(O)cc(O)cc1O[C@@H]1O[C@H](CO)[C@H](O)[C@H](O)[C@H]1O
inactive: [1] | [2] | [3] | [4] | [10]

COc1ccc(-c2nc(N3CCOCC3)c3sc(CN(C)c4ncc(C(=O)NO)cn4)cc3n2)cn1
inactive: [1]
active: [2] 0.001 µM | [3] 0.001 µM | [4] 0.001 µM | [7] 0.001 µM | [9] 0.0019 µM

COc1cc2nc(-c3ccc(N4CCN(C)CC4)cc3)nc(NCCN3CCOCC3)c2cc1OC
active: [1] 0.059 µM | [2] 0.296 µM | [3] 0.118 µM | [4] 0.0469 µM | [5] 0.0166 µM | [6] 0.235 µM | [10] 0.148 µM | [7] 0.166 µM | [8] 0.0372 µM | [9] 0.0148 µM

CN(C)c1cc(NC(=O)CNC(C)(C)C)c(O)c2c1C[C@@H]1C[C@H]3[C@H](N(C)C)C(=O)C(C(N)=O)=C(O)[C@@]3(O)C(=O)C1=C2O
not listed: [7] | [9]
inactive: all other assays above

CNC(=O)c1ccc2cc(C3(O)CCn4cncc43)ccc2c1 (stereo not drawn)
inactive: [1] | [2] | [4] | [6] | [10] | [9]

O=C1C(Cl)=C(NCCN2CCOCC2)C(=O)c2ncccc21
active: [1] 4.69 µM | [2] 5.26 µM | [4] 3.32 µM | [5] 3.32 µM | [6] 9.35 µM | [10] 8.33 µM | [7] 2.96 µM | [8] 2.96 µM | [9] 3.72 µM

CC[C@@]1(O)C[C@H](O[C@H]2C[C@H](N(C)C)[C@H](O[C@H]3C[C@H](O)[C@H](O[C@H]4CCC(=O)[C@H](C)O4)[C@H](C)O3)[C@H](C)O2)c2c(cc3c(c2O)C(=O)c2c(O)cccc2C3=O)[C@@H]1C(=O)OC
active: [1] 1.05 µM | [2] 5.26 µM | [4] 5.9 µM | [6] 0.132 µM | [10] 0.332 µM | [8] 0.0662 µM | [9] 0.296 µM

Oc1ccc(C2=Cc3ccc(O)cc3OC2)cc1
active: [1] 4.18 µM | [2] 1.66 µM | [4] 2.64 µM | [5] 2.64 µM | [6] 5.26 µM | [7] 3.32 µM | [8] 0.662 µM | [9] 1.48 µM

Clc1ccc(C(c2ccc(Cl)cc2)n2cc[n+](CC(OCc3ccc(Cl)cc3Cl)c3ccc(Cl)cc3Cl)c2)cc1 (stereo not drawn)
active: [1] 11.8 µM | [2] 11.8 µM | [4] 8.33 µM | [5] 8.33 µM | [6] 10.5 µM | [10] 16.6 µM | [7] 8.33 µM | [9] 20.9 µM

O=c1c(-c2ccc(O)cc2)coc2cc(O[C@@H]3O[C@H](CO)[C@H](O)[C@H](O)[C@H]3O)ccc12
active: [1] 3.72 µM
inactive: [2] | [4] | [7] | [9]

N#Cc1ccc(NC(=O)Nc2ccccc2Br)c2n[nH]nc12
active: [2] 10.5 µM | [4] 20.9 µM
inactive: [1] | [10]

CC1(C)CCC2=C(O1)c1ccccc1C(=O)C2=O
active: [1] 18.7 µM | [3] 2.96 µM | [10] 18.7 µM | [8] 20.9 µM
inactive: [2]

CCC(=O)NC[C@H](Cc1ccc(OCCc2nc(-c3ccccc3)oc2C)cc1)NC(C)=CC(=O)c1ccc(C(F)(F)F)cc1
inactive: [3] | [10]
active: [1] 23.5 µM | [2] 1.48 µM

O=C(CCCCCCC(=O)Nc1ccccc1)NO
active: [1] 0.833 µM | [2] 1.18 µM | [4] 1.32 µM | [5] 1.05 µM | [6] 7.43 µM | [10] 5.9 µM | [8] 0.935 µM | [9] 3.32 µM

Cc1ccc(C(=O)Nc2cccc(C(F)(F)F)c2)cc1Nc1nc(-c2cccnc2)nc2c1cnn2C
active: [1] 10.5 µM | [6] 13.2 µM | [10] 10.5 µM | [8] 11.8 µM | [9] 18.7 µM
inactive: [2] | [4] | [7]

C[C@]12CC[C@@H]3c4ccc(O)cc4CC[C@H]3[C@H]1C[C@@H](O)[C@H]2O
active: [1] 9.35 µM
inactive: [2] | [5] | [10]

Cc1[nH]c(C=C2C(=O)Nc3ccc(S(=O)(=O)Cc4c(Cl)cccc4Cl)cc32)c(C)c1C(=O)N1CCC[C@H]1CN1CCCC1
active: [1] 23.5 µM | [2] 9.35 µM | [4] 18.7 µM | [5] 1.48 µM | [6] 8.33 µM | [10] 18.7 µM | [8] 3.32 µM | [9] 23.5 µM

COc1ccc(-c2oc3c(CC=C(C)C)c(OC4O[C@H](CO)[C@@H](O)[C@H](O)[C@@H]4O)cc(O)c3c(=O)c2OC2O[C@@H](C)[C@H](O)[C@@H](O)[C@@H]2O)cc1 (stereo partly drawn)
active: [1] 16.6 µM | [2] 9.35 µM | [5] 10.5 µM | [10] 20.9 µM | [8] 33.2 µM | [9] 18.7 µM

O=C(CCN1CCN(C(=O)OCc2cc(Cl)cc(Cl)c2)CC1)c1ccc2[nH]c(=O)oc2c1
inactive: [1] | [4] | [10]
active: [2] 0.0166 µM | [6] 2.64 µM

NS(=O)(=O)c1cccc2c1C(=O)c1cccc(O)c1C2=O
active: [1] 0.332 µM | [2] 0.264 µM | [4] 0.264 µM | [5] 0.148 µM | [6] 0.662 µM | [10] 0.187 µM | [7] 0.209 µM | [8] 0.148 µM | [9] 0.264 µM

COc1cc(NC(=O)c2ccc(-c3ccc(Cl)cc3)o2)cc(OC)c1
inactive: [1]
active: [3] 20.9 µM | [4] 16.6 µM | [5] 2.96 µM | [6] 14.8 µM | [10] 11.8 µM | [8] 8.33 µM

O=C1c2c(O)cc(O)cc2O[C@H](c2cc(O)c(O)c(O)c2)[C@H]1O
active: [1] 11.8 µM | [7] 5.9 µM | [9] 16.6 µM
inactive: [2] | [4] | [6] | [10]
